Rows were chosen to be rich in hits. Some 1.6% of all compounds tested hit in one or more screens of this group.
KCNQ2 block: blocks the rat KCNQ2 potassium channel. 310,000 tested, 1.1% active. CHO-K1 KCNQ2, FluxOR thallium flux, 20 min; stronger effect = lower value. B-score at 10 µM. AID 2156;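 active = fluorescence ratio B-score at most minus 3 library SDs, with starting brightness B-score within 2 library SDs, cut at about -5.5 in these data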
KCNQ2 enhance: KCNQ2 (rat) channel potentiation; O88943; CHO-K1 KCNQ2, FluxOR thallium flux fluorescence; stronger effect = higher value; B-score at 10 µM; 310,000 tested, 0.54% active; AID 2239;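 active = fluorescence ratio B-score at least 3 SD of library B-scores, with initial fluorescence B-score within 3 of them, cut at about 5.3 in these data; same plate scores as AID 2156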;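 note: B-score of peak minus minimum over baseline fluorescence ratio after K+ and Tl+ stimulus; positive B-score means potentiation of KCNQ2 with more thallium influx and brighter signal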
Kir21 confirm: confirmation of mouse Kir2.1 potassium channel inhibitors; shares compounds with KCNQ2 enhance; Kir2.1-expressing cells, FluxOR thallium flux fluorescence; stronger effect = lower value; Tl flux remaining, % of negative control (stronger effect = lower value), % at 10 µM; 2,300 tested, 41% active; AID 2032;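 active = Primary-screen hit whose thallium flux fell at least 3 control SD below untreated wells in both duplicates, with normal baseline fluorescence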;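 note: 0% = blank wells without stimulus and 100% = stimulated no-compound controls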
HEK293 ctr: counter-screen for Kir2.1 inhibitors: effect in parental HEK293 cells; shares compounds with KCNQ2 enhance; FluxOR thallium flux fluorescence; 0% = unstimulated blank wells; FluxOR signal as % of negative control (100 = no effect), % at 10 µM; 2,300 tested, 19% active; AID 2105;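 active = dye signal at least 3 control SD above or below untreated wells in both duplicates, raw fluorescence within 3, either direction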;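 note: percent is based on the flux ratio of peak minus minimum fluorescence over baseline F0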
CHO-K1 ctr: counter-screen for KCNQ2 potentiators: effect in parental CHO-K1 cells. FluxOR thallium flux fluorescence; zero = vehicle mean+3SD, 100% = vehicle-minus-blank window. activity increase over 3SD of controls, % at 10 µM. 1,200 tested, 43% active. shares compounds with KCNQ2 enhance;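 active = signal rise of at least 3 SD above the untreated control mean, in both duplicate wells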;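 note: counter screen of KCNQ2 potentiator hits so any rise reflects channel-independent effects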
KCNQ1 pot spec: human KCNQ1 counter-target activity of KCNQ2 potentiators | CHO KCNQ1 stable, FluxOR thallium flux fluorescence; beyond 3SD, as % of vehicle-control signal | shares compounds with KCNQ2 enhance | 1,200 tested, 28% active | AID 2283 | activation over 3SD threshold, % at 10 µM;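 active = fluorescence ratio rise of at least 3 SD of vehicle wells above their mean, in both replicate wells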;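 note: 0% = vehicle mean plus 3 SD and 100% = vehicle minus unstimulated blank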
Target sequence (P51787 whole entry, looked up): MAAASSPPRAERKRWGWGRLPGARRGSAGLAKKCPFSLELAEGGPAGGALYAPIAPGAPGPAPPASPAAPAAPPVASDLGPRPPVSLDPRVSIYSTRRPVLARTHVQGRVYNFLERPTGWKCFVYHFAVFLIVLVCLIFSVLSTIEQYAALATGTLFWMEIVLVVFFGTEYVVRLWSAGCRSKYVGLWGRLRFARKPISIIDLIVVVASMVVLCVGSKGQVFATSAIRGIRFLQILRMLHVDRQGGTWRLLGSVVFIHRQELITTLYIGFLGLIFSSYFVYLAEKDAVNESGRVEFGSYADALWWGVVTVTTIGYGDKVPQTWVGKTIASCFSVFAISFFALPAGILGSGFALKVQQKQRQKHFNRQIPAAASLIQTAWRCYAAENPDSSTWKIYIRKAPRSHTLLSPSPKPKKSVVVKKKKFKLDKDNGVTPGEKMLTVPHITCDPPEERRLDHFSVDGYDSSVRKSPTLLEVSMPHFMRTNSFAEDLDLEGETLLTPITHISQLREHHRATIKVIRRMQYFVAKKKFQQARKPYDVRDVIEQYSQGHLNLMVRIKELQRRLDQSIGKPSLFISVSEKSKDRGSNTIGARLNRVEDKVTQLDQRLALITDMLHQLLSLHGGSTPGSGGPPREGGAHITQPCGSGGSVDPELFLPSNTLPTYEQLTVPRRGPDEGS
KCNQ2 pot confirm: confirmation of rat KCNQ2 potassium channel potentiators; shares compounds with KCNQ2 enhance; CHO-KCNQ2 cells, FluxOR thallium flux fluorescence; potentiation, less the hit threshold, % at 10 µM; 1,200 tested, 68% active; AID 2287;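 active = fluorescence ratio rising 3 SD or more over the vehicle control mean in both replicates, plus primary screen hit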;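 note: peak minus minimum thallium fluorescence divided by baseline after K/Tl stimulus; 0% = vehicle mean plus 3 SD and 100% = vehicle minus unstimulated blank difference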
Kir2-1 sel: tests whether KCNQ2 potentiators also affect mouse Kir2.1; shares compounds with KCNQ2 enhance; HEK293 Kir2.1, FluxOR thallium flux fluorescence; activity over 3SD threshold, % at 10 µM; 1,200 tested, 2% active; AID 2345;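 active = fluorescence ratio rise of at least 3 SD above the vehicle-control mean, seen in both replicates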;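 note: 0% = vehicle mean plus 3 SD and 100% = vehicle minus no-stimulus blank window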
KCNQ2 W236L MoA: rat KCNQ2 W236L mutant potentiation by KCNQ2 potentiators; CHO KCNQ2-W236L, automated patch clamp current; current increase over 3SD of negative controls (%), stronger effect = higher value, % at 25 µM; 940 tested, 10% active; shares compounds with KCNQ2 enhance;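 active = current increase at least 3 SD of the untreated controls above them in both duplicate recordings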
The depositor's hits bear a star.

Screening CCOc1ccc(NC(=O)CSc2ccc(-c3cccnc3)nn2)cc1 returned KCNQ2 block inactive and KCNQ2 enhance 1.4.
For CCCCCCNC(=O)Nc1ccccc1 the results were KCNQ2 block inactive, KCNQ2 enhance 5.9*, Kir21 confirm inactive, HEK293 ctr inactive, CHO-K1 ctr -8, KCNQ1 pot spec -11, KCNQ2 pot confirm 3.7*, Kir2-1 sel -24 and KCNQ2 W236L MoA inactive.
COc1ccc(-n2nc(C(=O)NCC(=O)NCCN(C)C)c3ccccc3c2=O)cc1 was read as KCNQ2 block inactive and KCNQ2 enhance 1.1.
COc1ccc(CCc2nnc(CCC(=O)NCc3cc(C(C)C)no3)o2)cc1 was read as KCNQ2 block inactive and KCNQ2 enhance 2.6.
`CC(C)Cn1c(=O)c2ccccc2n2c(CCC(=O)O)nnc12` gave KCNQ2 block inactive.
Screening CCC(C)c1ccccc1OCCCNC1CCCC1 (stereo not drawn) returned KCNQ2 block inactive, KCNQ2 enhance 1.3, Kir21 confirm 63%* and HEK293 ctr inactive.
`C=CCN(c1nc(C)cc(OC)n1)S(=O)(=O)c1ccc(C)cc1` gave KCNQ2 block inactive.
Screening CC(=O)NC(N(C#N)c1nc(Cl)nc(N(C)C)n1)C(Cl)(Cl)Cl (stereo not drawn) returned KCNQ2 block inactive and KCNQ2 enhance 0.55.
Screening Cc1cc(OCC(O)CN2CCc3ccccc3C2)ccc1Cl (stereo not drawn) returned KCNQ2 block inactive.
For COc1nc(-c2ccc(Cl)cc2Cl)nc2ccccc12 the results were KCNQ2 block inactive and KCNQ2 enhance 0.05.
For CCc1ccc(S(=O)(=O)NCCc2csc(-c3ccccc3)n2)s1 the results were KCNQ2 block inactive.
Screening O=C1CC(=O)N(CCc2ccccc2)C(=O)N1CCc1ccccc1 returned KCNQ2 block inactive and KCNQ2 enhance 2.8.
O=C(NCc1cccc(C(F)(F)F)c1)N1CCN(S(=O)(=O)c2ccccc2F)CC1 was read as KCNQ2 block inactive and KCNQ2 enhance 3.7.
For Cc1ccc(-c2csc(=S)[nH]2)cc1 the results were KCNQ2 block inactive, KCNQ2 enhance 22*, Kir21 confirm inactive, HEK293 ctr 538%*, CHO-K1 ctr -23, KCNQ1 pot spec 23*, KCNQ2 pot confirm 84*, Kir2-1 sel 11* and KCNQ2 W236L MoA inactive.
For CC(CCc1ccccc1)NC(=O)CNC(=O)c1cccs1 (stereo not drawn) the results were KCNQ2 block inactive and KCNQ2 enhance 0.83.
`Cc1cccc(NC(=O)C2CCN(S(=O)(=O)c3cccc4nonc34)CC2)c1` gave KCNQ2 block inactive.
For CN(C)c1ccc(NC(=O)Cc2ccccc2)c2ccccc12 the results were KCNQ2 block inactive, KCNQ2 enhance 5.3*, Kir21 confirm inactive, HEK293 ctr inactive, CHO-K1 ctr -4, KCNQ1 pot spec -31, KCNQ2 pot confirm 10*, Kir2-1 sel -23 and KCNQ2 W236L MoA inactive.
Screening COc1ccc(C)cc1NC(=O)C(Sc1nnnn1C)c1ccccc1 (stereo not drawn) returned KCNQ2 block inactive.
Screening CC1CCCCC1NC(=O)CSc1nnc(COc2ccc(Cl)cc2)o1 (stereo not drawn) returned KCNQ2 block inactive.
`CCN1/C(=C/c2ccc3ccccc3[n+]2CCCS(=O)(=O)[O-])C=Cc2cc(C)ccc21` gave KCNQ2 block inactive and KCNQ2 enhance 0.41.
